PubChem BioAssay AID463173 (ICCB-Longwood Screening Facility, Harvard Medical School, 2010)
About 4,300 (8.3%) of roughly 52,000 compounds were called active. Cut-off read from the data, not from the text of the source: active = survival mostly below about 52% (no sharp cut-off); inactive = mostly above about 56%. For the sample, actives were picked, then their nearest neighbours and some compounds at random.

Tested on: DeltatarO mutant
Test: growth inhibition of S. aureus wild type versus tarO mutant, primary screen, teichoic acid synthesis inhibitors, RN4220, OD600 (AID 463173)
Settings: OD600, 18 h, hits give low values, screened at 18.75 µg/mL (by protocol)

Compound | survival
CC1CCN(c2nc(-c3ccc(Br)cc3)nc3ccccc23)CC1 | 82% (inactive)
Cc1ccccc1-c1noc(-c2cccnc2NCc2ccco2)n1 | 52% (inactive)
O=C(c1ccccc1)n1nnc2ccccc21 | 106% (inactive)
COc1ccc2c(c1)Cc1sc(NC(=O)c3ccc(Cl)cc3)nc1-2 | 80% (inactive)
N#CC1=C(N)SC(N)=C(C#N)C1CCC1CCCCC1 | 2% (active)
CCOC(=O)c1[nH]c(C)c(CCC(=O)Nc2cc(Cl)ccc2C)c1C | 73% (inactive)
CC(C)(C)OC(=O)N1C(C(=O)O)CSC1c1cccc(Br)c1 (stereo unspecified) | 101% (inactive)
CCOc1ccc(C(=O)Nc2ccc(-c3nc4ccccc4s3)c(C)c2)cc1OCC | 99% (inactive)
COc1ccc(/C=C(/C#N)c2nc(-c3ccc(-c4ccccc4)cc3)cs2)cc1 | 73% (inactive)
CN(Cc1ccccc1)c1nc(-c2ccc(F)cc2)cc(C(F)(F)F)n1 | 72% (inactive)
CCN(CC)S(=O)(=O)c1ccc2oc(C(=O)Nc3ccc(Br)cc3F)c(C)c2c1 | 69% (inactive)
CCN(CC)c1cc(C)c2cc(NC(=O)c3cccc(OC)c3OC)ccc2n1 | 95% (inactive)
Cc1ccc(N2C(=O)[C@@H]3CSC(c4ccc(Cl)cc4)N3C2=O)cc1 (stereo partly specified) | 69% (inactive)
CC1CCN(S(=O)(=O)c2ccc(NC(=O)Nc3ccccc3)cc2)CC1 | 9% (active)
O=C1CC(c2ccccc2)Cc2[nH]c(=O)c(C(=O)Nc3cccc(Cl)c3)cc21 (stereo unspecified) | 8% (active)
CCOc1ccc(CNS(=O)(=O)c2ccc3c(c2)CCCN3C(C)=O)cc1 | 93% (inactive)
COc1ccc(N2CCN(c3ncnc4c3nc3n4CCCCC3)CC2)cc1 | 100% (inactive)
CCOC(=O)c1cc(OC(=O)c2ccc(OC)cc2)n(-c2ccccc2)n1 | 59% (active)
Cc1cc(NC(=O)c2ccc(Br)o2)cc(-c2nc3ccccc3o2)c1O | 98% (inactive)
Cc1ccc(Cn2nnc3c(=O)[nH]c(C4CCCN(C(=O)c5ccco5)C4)nc32)cc1 (stereo unspecified) | 91% (inactive)
COc1cc2c(=O)c(C(=O)c3ccc(C)c(C)c3)cn(Cc3ccccc3)c2cc1OC | 79% (inactive)
O=C(Cn1ncc2c3ccccc3n(Cc3ccccc3)c2c1=O)NCc1ccccc1 | 93% (inactive)

Compound | survival
O=C(CCC1N=C2c3ccccc3N=C(SCc3cccc(Cl)c3)N2C1=O)NCCc1ccccc1 (stereo unspecified) | 63% (inactive)
O=C(c1cccs1)N1CCCC(c2nc3c(nnn3Cc3ccc(F)cc3)c(=O)[nH]2)C1 (stereo unspecified) | 101% (inactive)
COc1cccc(OC(=O)N2CCOCC2)c1 | 103% (inactive)
O=C(Cn1c(-c2cccs2)cc2cc(F)ccc21)NCCc1ccc(Cl)cc1 | 91% (inactive)
COc1cc2c(cc1OC)C(CC(=O)Nc1ccccc1)C(=O)NN=C2C (stereo unspecified) | 103% (inactive)
CCn1c(SCC(=O)Nc2cc(Cl)ccc2OC)nc2c([nH]c3ccccc32)c1=O | 101% (inactive)
CCCCCNc1nc2c(-c3ccccc3)nnn2c2ccccc12 | 80% (inactive)
CC(C)(C)OC(=O)N1CC=C2C(C#N)=C(N)C(C#N)(C#N)C(c3ccc4c(c3)OCO4)C2C1 (stereo unspecified) | 35% (active)
CCOc1ccc(NC(=O)Cn2c(=O)n(Cc3ccco3)c(=O)c3ccc(C(=O)NC4CCCC4)cc32)cc1 | 97% (inactive)
Cn1c(C(=O)NCCc2ccccc2)cc2c(=O)n3ccccc3nc21 | 48% (active)
O=C(CSc1c2c(nc3ccccc13)CCC2)Nc1ccc(F)cc1 | 127% (inactive)
Cc1ccc(C)c(NS(=O)(=O)c2cc3c4c(c2)C(C)C(=O)N4CCC3)c1 (stereo unspecified) | 106% (inactive)
COc1ccc(OC)c(C2C(C(=O)Nc3ccc(C)cc3C)=C(C)Nc3c(C(=O)Nc4ccc(F)cc4)cnn32)c1 (stereo unspecified) | 96% (inactive)
Cc1cccc(C)c1NC(=O)Cn1c(=O)n(CCC(=O)NCc2ccc3c(c2)OCO3)c(=O)c2sccc21 | 90% (inactive)
CCOC(=O)c1ccc(-c2ccc(/C=C(\C#N)C(=O)Nc3ccc(C)cc3OC)o2)cc1 | 76% (inactive)
CCC(C)OC(=O)/C(C#N)=C\c1ccc(-c2cccc(C(F)(F)F)c2)o1 (stereo unspecified) | 64% (inactive)
COc1cccc(OCCCCn2c(-c3ccc(Cl)cc3)nc3ccccc3c2=O)c1 | 62% (inactive)
Cn1cc(S(=O)(=O)N2CCCCCC2)cc1C(=O)N1CCN(c2ccc(F)cc2)CC1 | 75% (inactive)
Cc1ccc2c(c1)C(c1ccc(F)cc1)N(C(=O)COc1ccc(Cl)cc1Cl)CC(=O)N2 (stereo unspecified) | 45% (active)
Cc1ccc2nc(/C(C#N)=C/c3ccc(-c4ccc(F)cc4F)o3)[nH]c2c1 | 11% (active)
O=C(Nc1ccc2c(c1)N(C1CCCC1)C(=O)c1ccccc1S2)c1ccccc1 | 60% (inactive)
O=C(CNC(=O)c1ccccc1Cl)OCc1cc(=O)n2nc(C3CC3)sc2n1 | 78% (inactive)

Compound | survival
Cc1cc(=O)c2cc(Br)ccc2[nH]1 | 71% (inactive)
COc1ccc(-c2noc(CC(=O)N(C)c3cc(Cl)c(OC)cc3OC)n2)cc1 | 82% (inactive)
O=C(Cn1ncc2c3ccccc3n(Cc3ccccc3F)c2c1=O)N1CCCCCC1 | 70% (inactive)
Cc1ccc(S(=O)(=O)CCSc2nc(C)cc(C)c2C#N)cc1 | 53% (inactive)
Cc1ccc(Cl)cc1N1CCN(C(=O)c2ccc3c(c2)N(Cc2ccc(F)cc2)CCS3)CC1 | 73% (inactive)
O=c1cc(-c2ccc(F)cc2)nc(SCc2nc(-c3ccccc3Cl)no2)[nH]1 | 117% (inactive)
COC(=O)c1ccccc1NC(=O)Cn1nnc2sc(-c3ccccc3)cc2c1=O | 52% (inactive)
CCC(=O)N1c2ccc(S(=O)(=O)CCC(=O)NCc3ccccc3OC)cc2CC1C (stereo unspecified) | 90% (inactive)
CCC(=O)N1CCc2cc(Br)cc(S(=O)(=O)N3CCC(C(=O)NC(C)(C)C)CC3)c21 | 84% (inactive)
CCOc1ccc(-n2c(=O)c3c(C)c(C)sc3n(CC(=O)N(CC)Cc3ccccc3)c2=O)cc1 | 45% (active)
CCc1ccc(-c2[nH]nc3nc(-c4ccc(OC)cc4)cc(C(=O)NCCc4ccc(OC)c(OC)c4)c23)cc1 | 81% (inactive)
COc1ccc(NC(=O)CCn2nc(-c3ccc(Cl)cc3)c3ccccc3c2=O)cc1 | 76% (inactive)
O=c1oc2cc(O)ccc2cc1-c1nc(-c2ccc(Cl)c(Cl)c2)cs1 | 101% (inactive)
CCOc1ccc(Sc2cc(C(=O)NCCc3ccccc3)c3ccccc3n2)cc1 | 73% (inactive)
COc1ccc(-n2ccnc2SCC(=O)Nc2ccc3c(c2)OCO3)cc1 | 105% (inactive)
CCn1c(=O)c2sccc2n2c(CCC(=O)Nc3ccc(OC)c(Cl)c3)nnc12 | 89% (inactive)
Cc1cc(OCCn2c(C3CC(=O)N(Cc4ccc(F)cc4)C3)nc3ccccc32)ccc1Cl (stereo unspecified) | 1% (active)
CNc1nc2ccccc2o1 | 89% (inactive)
CCOc1ccc(-c2c(C)nn3c(-c4ccccc4)c(C(=O)NCCOC)cnc23)cc1OCC | -5% (active)
COc1ccc2c(c1)-c1nc(NC(=O)c3ccccc3F)sc1CC2 | 2% (active)
Cn1nc(-c2ccccc2F)c2cc(C(=O)NCCc3ccc(Cl)cc3)sc21 | 76% (inactive)
Cc1nn(-c2ccccc2)c2sc(C(=O)N(Cc3ccco3)C(C)C(=O)NC3CCCCC3)cc12 (stereo unspecified) | 60% (active)
